# Measurements published in PubChem BioAssay (EPA / NIEHS).
# Records with an inconclusive call do not appear. Calls of active or inactive are those of the source. Rule for the calls: active = hit-call score of the fitted dose curve at least 0.9, where 1 is the maximum; inconclusive = response in the unintended direction; inactive = score below 0.9.
# Key:
# [1] = molecular target: PGR (gene 5241) (UniProt P06401); assay: NVS_NR_hPR: NovaScreen (NVS) Nuclear Receptor Binding Assay for human Progestron Receptor (PR) (AID 2283360);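 note: active means loss of bound radioligand signal versus DMSO baseline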
# Sequence of PGR (gene 5241) (P06401 whole entry, looked up): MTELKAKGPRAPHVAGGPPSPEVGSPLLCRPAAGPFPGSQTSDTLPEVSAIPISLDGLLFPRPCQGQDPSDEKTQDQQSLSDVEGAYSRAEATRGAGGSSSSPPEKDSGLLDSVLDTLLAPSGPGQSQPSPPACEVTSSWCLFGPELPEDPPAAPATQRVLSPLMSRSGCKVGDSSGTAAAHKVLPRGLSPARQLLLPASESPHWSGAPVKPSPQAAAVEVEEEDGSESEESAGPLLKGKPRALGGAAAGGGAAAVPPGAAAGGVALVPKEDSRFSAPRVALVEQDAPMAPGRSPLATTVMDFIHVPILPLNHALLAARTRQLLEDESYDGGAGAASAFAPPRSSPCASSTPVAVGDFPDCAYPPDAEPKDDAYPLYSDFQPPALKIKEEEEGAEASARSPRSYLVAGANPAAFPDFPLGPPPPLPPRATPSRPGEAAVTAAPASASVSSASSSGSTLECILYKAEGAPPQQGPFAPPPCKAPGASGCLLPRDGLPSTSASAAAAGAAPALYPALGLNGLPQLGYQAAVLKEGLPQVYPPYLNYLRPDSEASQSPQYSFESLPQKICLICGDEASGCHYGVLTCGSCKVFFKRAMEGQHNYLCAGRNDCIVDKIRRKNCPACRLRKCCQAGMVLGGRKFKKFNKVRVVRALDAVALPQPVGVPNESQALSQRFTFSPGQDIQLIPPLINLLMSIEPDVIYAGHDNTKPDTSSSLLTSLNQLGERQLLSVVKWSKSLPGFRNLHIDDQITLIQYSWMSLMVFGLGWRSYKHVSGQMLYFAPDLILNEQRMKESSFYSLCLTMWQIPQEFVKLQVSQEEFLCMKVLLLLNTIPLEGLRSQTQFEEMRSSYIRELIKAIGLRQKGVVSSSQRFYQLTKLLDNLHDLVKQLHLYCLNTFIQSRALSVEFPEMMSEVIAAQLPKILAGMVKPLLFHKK
# Outline: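 T47D lysate; tritiated or iodinated radioligand; scintillation count at 18 h. DMSO = negative control/baseline. Primary: 25 uM, duplicate. Secondary: concentration series for actives.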
# [2] = molecular target: Nuclear receptor subfamily 1 group I member 2 (Homo sapiens) (UniProt O75469); assay: NVS_NR_hPXR: NovaScreen (NVS) Nuclear Receptor Binding Assay for human Pregnane X Receptor (PXR) (AID 2283365);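 note: a drop in FRET signal versus DMSO baseline means the compound binds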
# Sequence of Nuclear receptor subfamily 1 group I member 2 (Homo sapiens) (O75469 whole entry, looked up): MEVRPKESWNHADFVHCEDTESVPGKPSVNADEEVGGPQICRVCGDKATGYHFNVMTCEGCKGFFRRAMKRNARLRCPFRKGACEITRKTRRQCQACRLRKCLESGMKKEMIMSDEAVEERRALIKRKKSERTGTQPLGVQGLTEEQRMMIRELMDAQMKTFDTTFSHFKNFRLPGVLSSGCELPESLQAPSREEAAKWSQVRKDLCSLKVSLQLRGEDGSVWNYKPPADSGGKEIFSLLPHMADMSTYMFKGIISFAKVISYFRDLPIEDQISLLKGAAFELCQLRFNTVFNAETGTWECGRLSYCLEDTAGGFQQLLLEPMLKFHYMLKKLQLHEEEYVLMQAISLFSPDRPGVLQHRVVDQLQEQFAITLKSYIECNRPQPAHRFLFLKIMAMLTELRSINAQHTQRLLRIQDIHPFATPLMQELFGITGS
# Outline: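 Cell-free TR-FRET binding assay with extracted human PXR protein, read 2 h after dosing. Primary screen run in duplicate at 25 uM, actives followed in concentration series; loss of signal fitted against DMSO baseline.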
# [3] = molecular target: Estrogen receptor (Homo sapiens) + Estrogen receptor beta (Homo sapiens) (UniProt P03372+Q92731); assay: OT_ER_ERaERb_1440: Odyssey Thera (OT) 24-hour HEK293T Protein-Complementation Assay for Estrogen Receptor-alpha/-beta Homodimer (AID 2283356);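 note: heteromer of ER alpha and ER beta binding domains; hits raise reporter fluorescence and both agonists and antagonists give an increase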
# Sequence of Estrogen receptor (Homo sapiens) + Estrogen receptor beta (Homo sapiens) (P03372 whole entry, looked up, the tested form may be a part): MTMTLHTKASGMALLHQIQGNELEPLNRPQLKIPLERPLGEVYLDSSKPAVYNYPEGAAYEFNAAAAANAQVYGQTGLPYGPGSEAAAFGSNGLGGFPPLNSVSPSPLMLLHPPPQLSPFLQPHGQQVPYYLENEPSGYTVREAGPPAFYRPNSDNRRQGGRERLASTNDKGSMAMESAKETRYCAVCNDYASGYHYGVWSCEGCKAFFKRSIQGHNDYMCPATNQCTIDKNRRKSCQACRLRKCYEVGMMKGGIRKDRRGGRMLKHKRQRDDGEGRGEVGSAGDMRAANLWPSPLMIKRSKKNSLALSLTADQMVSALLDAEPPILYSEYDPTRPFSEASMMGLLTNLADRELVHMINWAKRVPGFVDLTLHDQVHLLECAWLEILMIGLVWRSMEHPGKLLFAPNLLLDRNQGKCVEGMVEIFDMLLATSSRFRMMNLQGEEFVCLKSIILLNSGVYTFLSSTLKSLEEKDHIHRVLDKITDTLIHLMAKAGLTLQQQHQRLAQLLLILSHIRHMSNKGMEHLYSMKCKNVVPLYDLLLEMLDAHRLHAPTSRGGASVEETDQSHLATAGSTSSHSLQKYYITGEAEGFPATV
# Sequence of Estrogen receptor (Homo sapiens) + Estrogen receptor beta (Homo sapiens) (Q92731 whole entry, looked up, the tested form may be a part): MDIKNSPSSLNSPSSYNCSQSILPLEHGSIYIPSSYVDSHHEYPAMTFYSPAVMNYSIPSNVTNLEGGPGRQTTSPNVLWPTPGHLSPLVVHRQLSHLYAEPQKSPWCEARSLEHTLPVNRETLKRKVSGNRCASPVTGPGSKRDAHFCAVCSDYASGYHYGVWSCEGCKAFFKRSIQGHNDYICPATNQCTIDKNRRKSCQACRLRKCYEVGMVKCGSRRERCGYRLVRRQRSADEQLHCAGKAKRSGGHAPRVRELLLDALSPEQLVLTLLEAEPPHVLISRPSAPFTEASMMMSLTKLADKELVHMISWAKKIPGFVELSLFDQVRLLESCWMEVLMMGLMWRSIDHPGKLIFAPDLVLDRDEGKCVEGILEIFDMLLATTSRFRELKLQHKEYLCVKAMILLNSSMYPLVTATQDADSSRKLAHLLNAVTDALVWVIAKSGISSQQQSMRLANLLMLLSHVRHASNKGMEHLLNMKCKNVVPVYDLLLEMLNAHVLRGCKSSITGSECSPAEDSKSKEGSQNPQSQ
# Outline: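 HEK293T stably expressing a PCA of ER alpha LBD (aa 310-547) and ER beta LBD (aa 263-489). After 24 h compound exposure, mean fluorescence intensity in nucleus (agonists) or nucleus and cytoplasm (antagonists) measured by laser scanning cytometry versus vehicle.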
# [4] = molecular target: Estrogen receptor beta (Homo sapiens) (UniProt Q92731); assay: OT_ER_ERbERb_0480: Odyssey Thera (OT) 8-hour HEK293T Protein-Complementation Assay for Estrogen Receptor-beta/-beta Homodimer (AID 2283357);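 note: active means signal gain over DMSO baseline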
# Sequence of Estrogen receptor beta (Homo sapiens) (Q92731 whole entry, looked up, the tested form may be a part): as above
# Outline: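 Readout: increase in mean fluorescence intensity (nucleus for agonists; nucleus plus cytoplasm for antagonists) relative to DMSO, from a reporter-fragment complementation of human ER-beta LBD homodimer in HEK293T cells dosed 8 hours.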
# [5] = molecular target: human Peroxisome Proliferator-activated Receptor alpha (PPARa), PPARA (gene 5465) (UniProt Q07869); assay: NVS_NR_hPPARa: NovaScreen (NVS) Nuclear Receptor Binding Assay for human Peroxisome Proliferator-activated Receptor alpha (PPARa) (AID 2283359);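 note: activity means loss of TR-FRET signal versus DMSO baseline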
# Sequence of human Peroxisome Proliferator-activated Receptor alpha (PPARa), PPARA (gene 5465) (Q07869 whole entry, looked up): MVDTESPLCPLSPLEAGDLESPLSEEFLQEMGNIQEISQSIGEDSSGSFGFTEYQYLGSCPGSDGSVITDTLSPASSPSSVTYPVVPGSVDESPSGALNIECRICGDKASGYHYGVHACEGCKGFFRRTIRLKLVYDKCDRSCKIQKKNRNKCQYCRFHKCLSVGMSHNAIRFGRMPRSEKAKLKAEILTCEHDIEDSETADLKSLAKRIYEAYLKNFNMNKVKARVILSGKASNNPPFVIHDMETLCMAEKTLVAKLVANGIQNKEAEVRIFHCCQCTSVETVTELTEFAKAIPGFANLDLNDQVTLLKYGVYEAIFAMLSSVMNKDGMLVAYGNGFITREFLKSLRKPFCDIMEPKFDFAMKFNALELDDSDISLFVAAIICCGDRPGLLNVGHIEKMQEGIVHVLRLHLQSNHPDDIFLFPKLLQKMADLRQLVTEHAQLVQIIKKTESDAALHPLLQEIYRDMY
# Outline: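 Cell-free binding assay with extracted human protein, read by TR-FRET 1 h after chemical dosing. Loss of signal relative to DMSO baseline indicates binding. Primary screen used duplicate single concentration (25 uM); actives followed up in concentration series.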
# [6] = molecular target: Retinoic acid receptor alpha (Homo sapiens) (UniProt P10276); assay: NVS_NR_hRAR_Antagonist: NovaScreen (NVS) Nuclear Receptor Binding Assay for human Retinoic Acid Alpha Receptor Antagonism (RAR) (AID 2283358)
# Sequence of Retinoic acid receptor alpha (Homo sapiens) (P10276 whole entry, looked up): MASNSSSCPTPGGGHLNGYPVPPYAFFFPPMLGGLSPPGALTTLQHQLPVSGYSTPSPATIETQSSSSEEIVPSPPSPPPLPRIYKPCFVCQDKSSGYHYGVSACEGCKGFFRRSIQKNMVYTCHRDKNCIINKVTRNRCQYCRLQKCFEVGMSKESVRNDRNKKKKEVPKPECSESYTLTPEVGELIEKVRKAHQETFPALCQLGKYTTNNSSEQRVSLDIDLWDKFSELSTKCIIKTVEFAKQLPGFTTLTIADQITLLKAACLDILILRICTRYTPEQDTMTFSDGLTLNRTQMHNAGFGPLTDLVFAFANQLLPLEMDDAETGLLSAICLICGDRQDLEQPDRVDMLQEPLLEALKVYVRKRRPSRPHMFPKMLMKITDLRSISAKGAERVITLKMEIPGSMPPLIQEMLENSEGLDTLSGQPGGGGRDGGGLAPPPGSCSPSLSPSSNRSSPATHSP
# Outline: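 Cell-free TR-FRET binding assay on extracted receptor protein, run in antagonist mode; signal read 2 hours after chemical dosing. Loss of signal was fitted relative to DMSO baseline. Screened at 25 uM in duplicate, actives followed up in concentration series.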
# [7] = molecular target: guinea pig Sigma Receptor, Non-selective Binding, SIGMAR1 (gene 100135589) (UniProt Q60492); assay: NVS_OR_gSIGMA_NonSelective: NovaScreen (NVS) Nuclear Receptor Binding Assay for guinea pig Sigma Receptor, Non-selective Binding (AID 2283367)
# Sequence of guinea pig Sigma Receptor, Non-selective Binding, SIGMAR1 (gene 100135589) (Q60492 whole entry, looked up): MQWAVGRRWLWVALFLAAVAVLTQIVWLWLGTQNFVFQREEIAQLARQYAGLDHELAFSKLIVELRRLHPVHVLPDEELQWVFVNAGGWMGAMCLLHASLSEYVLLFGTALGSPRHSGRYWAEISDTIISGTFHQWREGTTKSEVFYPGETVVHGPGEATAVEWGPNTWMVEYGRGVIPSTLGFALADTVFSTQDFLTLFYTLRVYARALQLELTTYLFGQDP
# Outline: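 Guinea pig brain membranes, cell-free radioligand binding; read 1 h after dosing by filter-based scintillation counting. Loss of signal vs DMSO baseline taken as displacement. Primary screen single concentration 25 uM in duplicate; actives retested in concentration series.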
# [8] = molecular target: Glucocorticoid receptor (Homo sapiens) (UniProt P04150); assay: NVS_NR_hGR: NovaScreen (NVS) Nuclear Receptor Binding Assay for human Glucocorticoid Receptor (GR) (AID 2283363);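 for AC50: activity is loss of specific radioligand binding signal relative to DMSO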
# Sequence of Glucocorticoid receptor (Homo sapiens) (P04150 whole entry, looked up): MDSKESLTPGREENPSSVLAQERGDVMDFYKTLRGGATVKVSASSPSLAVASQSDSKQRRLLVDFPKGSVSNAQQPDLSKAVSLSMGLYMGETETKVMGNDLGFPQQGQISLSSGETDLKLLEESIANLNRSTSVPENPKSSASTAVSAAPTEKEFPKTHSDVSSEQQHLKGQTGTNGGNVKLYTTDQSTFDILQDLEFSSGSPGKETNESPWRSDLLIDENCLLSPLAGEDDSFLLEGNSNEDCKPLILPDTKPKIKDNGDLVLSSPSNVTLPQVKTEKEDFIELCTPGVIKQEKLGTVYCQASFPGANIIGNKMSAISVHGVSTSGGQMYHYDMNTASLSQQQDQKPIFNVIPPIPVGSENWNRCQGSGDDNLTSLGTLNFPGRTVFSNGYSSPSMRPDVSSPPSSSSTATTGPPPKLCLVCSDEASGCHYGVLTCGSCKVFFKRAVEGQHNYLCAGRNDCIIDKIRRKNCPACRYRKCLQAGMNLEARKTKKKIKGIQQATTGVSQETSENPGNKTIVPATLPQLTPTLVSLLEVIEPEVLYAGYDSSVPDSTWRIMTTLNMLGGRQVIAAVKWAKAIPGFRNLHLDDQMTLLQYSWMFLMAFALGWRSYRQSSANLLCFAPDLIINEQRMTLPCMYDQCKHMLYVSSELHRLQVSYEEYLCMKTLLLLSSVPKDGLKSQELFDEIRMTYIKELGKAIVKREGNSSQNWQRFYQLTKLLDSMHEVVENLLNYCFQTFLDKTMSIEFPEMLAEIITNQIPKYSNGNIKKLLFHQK
# Outline: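 Cell-free radioligand binding with extracted receptor protein, read by filter-based scintillation counting 16 hours after dosing. Loss of specific signal versus DMSO baseline was scored. Primary screen ran in duplicate at 25 uM; actives were followed up in concentration series.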
smiles,measurement,setting,value
CC1(C)CC(N=C=O)CC(C)(CN=C=O)C1 (configuration not stated),AC50,[1],11.7 µM (active)
CC(=O)OC/C=C(\C)CCC=C(C)C,outcome,[2],inactive
COCCOC[C@H](CC1(C(=O)NC2CCC(C(=O)O)CC2)CCCC1)C(=O)Oc1ccc2c(c1)CCC2 (some centres not stated),outcome,[3],inactive
same,outcome,[4],inactive
same,outcome,[1],inactive
CC(CO)OC(C)CO (configuration not stated) (tested in a mixture with another compound),outcome,[5],inactive
same,outcome,[2],inactive
CN[C@H]1CC[C@@H](c2ccc(Cl)c(Cl)c2)c2ccc(S(N)(=O)=O)cc21,outcome,[1],inactive
CCCCCCCCCCCCCCCCCC(=O)O,AC50,[5],0.608 µM (active)
FC(F)(F)C(F)(F)C(F)(F)C(F)(F)C(F)(F)C(F)(F)CCI,outcome,[6],inactive
same,outcome,[2],inactive
same,AC50,[7],3.3 µM (active)
C=CCOC(=O)c1ccccc1C(=O)OCC=C,outcome,[5],inactive
CC(C)c1ccc(C(=O)N=C(N)N)cc1S(C)(=O)=O,outcome,[3],inactive
same,outcome,[4],inactive
same,outcome,[2],inactive
NCCO,outcome,[6],inactive
Cc1nc(C)nc(N2C[C@@H](C)N(c3ccnc([C@@H](C)O)n3)[C@@H](C)C2)n1,AC50,[7],3.21 µM (active)
Cc1ccc2ncccc2c1,outcome,[6],inactive
CN1CCN(Cc2cc(-c3ccc4[nH]c(=O)oc4c3)co2)[C@@H](c2ccc(F)cc2)C1,AC50,[8],13.2 µM (active)
same,AC50,[7],5.66 µM (active)
COc1cc(S(=O)(=O)O)c(C)cc1N=Nc1c(O)ccc2cc(S(=O)(=O)O)ccc12,AC50,[1],14.2 µM (active)
same,outcome,[8],inactive
CC(C)(C)c1cc(O)c(C(C)(C)C)cc1O,outcome,[3],inactive
same,outcome,[4],inactive
same,AC50,[7],5.75 µM (active)
Nc1ccccc1N,outcome,[3],inactive
same,outcome,[1],inactive
CNC(=O)[C@H]1O[C@@H](n2cnc3c(NCc4cc(Cl)ccc4OCc4cc(C)no4)ncnc32)[C@H](O)[C@@H]1N,outcome,[3],inactive
same,outcome,[4],inactive
same,outcome,[2],inactive
same,AC50,[7],9.75 µM (active)
